Legend:
Settings in all cases: concentration: 1 μM, replicates: in singlicate; n = 1
[1] = tested on: MARK4
[2] = tested on: MAST1
[3] = tested on: T1, MEK1
T1 construct: gene MAP2K1

[4] = tested on: T2, MEK2
T2 construct: gene MAP2K2

[5] = tested on: T3, MEK3
T3 construct: gene MAP2K3

[6] = tested on: T4, MEK4
T4 construct: gene MAP2K4

[7] = tested on: T5, MEK5
T5 construct: gene MAP2K5

[8] = tested on: T6, MEK6
T6 construct: gene MAP2K6

[9] = tested on: MELK
[10] = tested on: MERTK
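Further: KINOMEscan kinase panel screen.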

SMILES | %Inh [1] [%] | %Inh [2] [%] | %Inh [3] [%] | %Inh [4] [%] | %Inh [5] [%] | %Inh [6] [%] | %Inh [7] [%] | %Inh [8] [%] | %Inh [9] [%] | %Inh [10] [%]
Cc1nc(N(C)[C@H]2CN(C(=O)CC#N)CC[C@H]2C)c2cc[nH]c2n1 | 12 | 0 | 2 | 4 | 10 | 0 | 0 | 0 | 0 | 24
Cc1cccc(-c2nc(Nc3ccc4c(cnn4C)c3)c3ccccc3n2)n1 [GW876731] | 8 | 100 | 0 | 0 | 0 | 0 | 0 | 5 | 0 | 0
Cc1ccccc1COc1cc(-n2cnc3cc(Cl)ccc32)sc1C(N)=O [GW813349] | 8 | 0 | 6 | 14 | 19 | 0 | 59 | 0 | 33 | 16
O=C(Nc1n[nH]c2cc(-c3ccccc3F)ccc12)C1CC1 [SB-733371] | 0 | 52 | 0 | 14 | 16 | 0 | 48 | 0 | 0 | 0
CN1C(=O)C(Nc2cc(Cl)c(O)c(Cl)c2)=C(c2ccc(Cl)cc2)C1=O [SB-404321] | 0 | 41 | 0 | 0 | 29 | 0 | 25 | 0 | 0 | 30
COc1ccc(-c2cc3c(C)nc(N)nc3n([C@H]3CC[C@H](OCCO)CC3)c2=O)cn1 | 0 | 0 | 0 | 0 | 5 | 0 | 0 | 16 | 19 | 0
CCC(=O)c1c(-c2ccccc2)c2cc(Cl)ccc2c(=O)n1Cc1cc(C(=O)NC2CC2)n(C)n1 | 13 | 47 | 6 | 3 | 2 | 8 | 11 | 22 | 0 | 5
COC(=O)c1c(-c2ccccc2)c2cc(Br)ccc2c(=O)n1Cc1ccc(S(C)(=O)=O)cc1 | 1 | 21 | 13 | 7 | 2 | 17 | 29 | 17 | 12 | 4
Cc1cccc(-c2cc(-c3c[nH]nc3-c3ccccn3)ccn2)c1 [GW679395] | 0 | 0 | 0 | 0 | 0 | 36 | 27 | 0 | 0 | 12
COc1cc(OC)cc(-c2cc3cnc(N)nc3nc2NC(=O)NC(C)(C)C)c1 | 0 | 0 | 0 | 0 | 0 | 0 | 0 | 0 | 0 | 0
COc1cc2nccc(Nc3cccc(Oc4ccccc4)c3)c2cc1OC.Cl [GW284543] | 1 | 7 | 87 | 88 | 0 | 0 | 99.9 | 0 | 8 | 0
Cc1nn2c(=O)cc(N3CCOCC3)nc2n1Cc1cccc(Cl)c1Cl [GSK2342769] | 0 | 2 | 0 | 0 | 0 | 31 | 0 | 0 | 8 | 10
Cl.NS(=O)(=O)c1cccc(Nc2cc(-c3ccc(F)cc3)n[nH]2)c1 [GW824645] | 6 | 9 | 12 | 45 | 22 | 27 | 70 | 0 | 0 | 0
Nc1nc(N)c2nc(-c3ccccc3)[nH]c2n1 [SKF-12778] | 11 | 0 | 0 | 13 | 0 | 1 | 18 | 0 | 9 | 47
Nc1ncnc2c1ncn2-c1cccc2ccccc12 [SKF-97184] | 29 | 53 | 5 | 24 | 38 | 8 | 26 | 22 | 0 | 0
CCS(=O)c1ccc(-c2coc3ccc(-c4nnc(C)o4)cc23)cc1 (centres unmarked) | 0 | 53 | 0 | 8 | 6 | 23 | 22 | 0 | 0 | 0
COc1ccc(-c2cc3c(C)nc(N)nc3n([C@H]3CC[C@H](O)CC3)c2=O)cn1 | 0 | 0 | 0 | 0 | 0 | 0 | 0 | 0 | 3 | 0

From paper PMC5540273 (PLoS ONE, 2017)
